Here are results for 23 compounds from PubChem BioAssay.

Assay [1] in a line: antimalarial activity against Dd2 strain (AID 2302;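 active = growth inhibition above 50% at the single 2 µM test dose, taken to imply half-maximal potency below 2 µM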;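 note: 0% = DMSO untreated growth and 100% = chloroquine plus artemisinin killed control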). Particulars: P. falciparum Dd2 in RBCs, LDH growth readout, 72 h; at 2 µM; hits give high values.
Assay [2] is described as follows: HepG2 cytotoxicity, primary screen, cytotoxicity control for P. falciparum antimalarial project, cell-based, ATP luminescence (AID 2303;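 active = inhibition above 50%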;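 note: 0% = DMSO wells and 100% = digitonin-killed cells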). The settings on record: HepG2 viability, 24-48 h, at 10 µM, hits give high values.
Assay [3] addresses L-lactate dehydrogenase (Plasmodium falciparum (isolate CDC / Honduras)) (UniProt Q27743). As to the kind of experiment: PfLDH activity inhibition – cell lysate, 3D7 strain, counter-screen for P. falciparum growth inhibition project (AID 2304).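 Note: 0% = vehicle and 100% = reference inhibitor.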 The settings on record: P. falciparum 3D7 crude extract, LDH APAD/NBT absorbance; at 2 µM; hits give high values.
Assay [4] can be described thus: inhibition of 3D7 malaria parasite growth – strain 3D7 (AID 2306).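 Note: 0% = DMSO wells and 100% = chloroquine plus artemisinin control wells.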 Particulars: P. falciparum 3D7 erythrocytic growth, LDH absorbance, 72 h; at 2 µM; hits give high values.
Assay [5] concerns the target Calcium-dependent protein kinase 1 (Plasmodium falciparum (isolate 3D7)) (UniProt P62344). The experiment in a line: PfCDPK1 kinase inhibitors, biochemical, TCAMS library (AID 1159585; cut-off not given, nearly all actives have IC50 up to about 0.98 µM;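 note: inhibitors leave more ATP so luminescence rises with inhibition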). The settings on record: recombinant PfCDPK1, Kinase-Glo ATP depletion luminescence.
Assay [6] concerns the target Plasmodium falciparum protein kinase 6 (PK6, PF3D7_1337100) (UniProt Q8IDW1). As to the kind of experiment: PfPK6 kinase inhibitors, biochemical, TCAMS library (AID 1159586). Particulars: recombinant PfPK6, Kinase-Glo ATP depletion luminescence.
For assay [7], the target named is Protein kinase 7 (PK7), Plasmodium falciparum 3D7 (PF3D7_0213400) (UniProt Q7YTF7). The experiment in a line: inhibition of Plasmodium PK7 catalytic activity – biochemical, TCAMS antimalarial set, Kinase-Glo luminescence (AID 1159587). Particulars: recombinant PfPK7, Kinase-Glo ATP depletion luminescence.
Chain of Protein kinase 7 (PK7), Plasmodium falciparum 3D7 (PF3D7_0213400) (Q7YTF7 1-343): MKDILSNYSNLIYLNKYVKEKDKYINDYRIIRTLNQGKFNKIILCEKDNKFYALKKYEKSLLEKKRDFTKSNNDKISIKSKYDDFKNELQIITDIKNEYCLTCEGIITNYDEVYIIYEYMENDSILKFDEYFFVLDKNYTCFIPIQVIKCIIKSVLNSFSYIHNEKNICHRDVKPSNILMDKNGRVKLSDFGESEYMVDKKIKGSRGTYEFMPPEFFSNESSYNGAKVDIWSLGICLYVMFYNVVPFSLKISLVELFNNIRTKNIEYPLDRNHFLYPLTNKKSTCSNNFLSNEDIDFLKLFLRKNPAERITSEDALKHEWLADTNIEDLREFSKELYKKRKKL
For assay [8], the target named is Calcium-dependent protein kinase 4 (Plasmodium falciparum (isolate 3D7)) (UniProt Q8IBS5). The experiment in a line: PfCDPK4 kinase inhibitors, biochemical, TCAMS library (AID 1159588; cut-off not given, nearly all actives have IC50 up to about 0.91 µM). Particulars: recombinant PfCDPK4, Kinase-Glo ATP depletion luminescence.
Chain of Calcium-dependent protein kinase 4 (Plasmodium falciparum (isolate 3D7)) (Q8IBS5 whole entry, looked up): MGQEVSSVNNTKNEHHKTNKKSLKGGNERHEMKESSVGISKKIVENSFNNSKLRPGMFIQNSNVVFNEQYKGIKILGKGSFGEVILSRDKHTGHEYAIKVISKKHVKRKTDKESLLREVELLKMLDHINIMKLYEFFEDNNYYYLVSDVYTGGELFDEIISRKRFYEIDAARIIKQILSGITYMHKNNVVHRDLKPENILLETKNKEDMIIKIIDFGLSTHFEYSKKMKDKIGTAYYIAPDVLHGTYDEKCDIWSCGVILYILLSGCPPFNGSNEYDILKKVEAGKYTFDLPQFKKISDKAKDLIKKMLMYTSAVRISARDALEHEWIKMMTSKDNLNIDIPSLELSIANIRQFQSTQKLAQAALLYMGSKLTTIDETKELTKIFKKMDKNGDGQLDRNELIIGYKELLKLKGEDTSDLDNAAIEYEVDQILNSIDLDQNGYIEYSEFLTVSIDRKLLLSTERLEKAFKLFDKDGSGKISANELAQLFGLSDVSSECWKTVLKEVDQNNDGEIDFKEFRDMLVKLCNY

Each structure is given as a SMILES string. Values without a mark were called inactive. For some of these results: Entries with a potency or affinity are not part of this list. Calls of active or inactive are those of the source. Unless noted, the rule behind the calls is not given here.

Chain of L-lactate dehydrogenase (Plasmodium falciparum (isolate CDC / Honduras)) (Q27743 whole entry, looked up): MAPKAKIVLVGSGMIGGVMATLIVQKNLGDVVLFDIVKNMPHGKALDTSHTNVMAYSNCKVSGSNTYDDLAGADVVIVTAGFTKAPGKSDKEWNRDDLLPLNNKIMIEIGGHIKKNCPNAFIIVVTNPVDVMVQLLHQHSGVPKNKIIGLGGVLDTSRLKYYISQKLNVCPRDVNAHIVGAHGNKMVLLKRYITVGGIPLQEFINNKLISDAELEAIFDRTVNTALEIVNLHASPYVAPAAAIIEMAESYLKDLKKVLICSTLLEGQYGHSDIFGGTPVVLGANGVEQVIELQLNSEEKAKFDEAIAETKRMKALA
Chain of Calcium-dependent protein kinase 1 (Plasmodium falciparum (isolate 3D7)) (P62344 whole entry, looked up): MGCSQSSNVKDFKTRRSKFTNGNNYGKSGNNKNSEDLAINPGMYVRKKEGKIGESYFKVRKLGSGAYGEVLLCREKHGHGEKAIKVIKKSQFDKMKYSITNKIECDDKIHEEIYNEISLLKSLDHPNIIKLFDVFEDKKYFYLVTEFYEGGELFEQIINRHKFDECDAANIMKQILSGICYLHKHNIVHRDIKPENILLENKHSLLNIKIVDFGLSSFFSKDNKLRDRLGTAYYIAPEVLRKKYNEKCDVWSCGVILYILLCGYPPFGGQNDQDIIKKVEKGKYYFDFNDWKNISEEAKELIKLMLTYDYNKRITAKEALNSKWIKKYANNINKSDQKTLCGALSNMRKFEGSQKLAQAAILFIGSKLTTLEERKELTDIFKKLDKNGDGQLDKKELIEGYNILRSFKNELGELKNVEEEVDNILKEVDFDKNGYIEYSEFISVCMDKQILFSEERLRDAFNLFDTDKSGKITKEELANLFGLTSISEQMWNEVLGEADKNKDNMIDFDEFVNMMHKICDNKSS
Chain of Plasmodium falciparum protein kinase 6 (PK6, PF3D7_1337100) (Q8IDW1 1-305): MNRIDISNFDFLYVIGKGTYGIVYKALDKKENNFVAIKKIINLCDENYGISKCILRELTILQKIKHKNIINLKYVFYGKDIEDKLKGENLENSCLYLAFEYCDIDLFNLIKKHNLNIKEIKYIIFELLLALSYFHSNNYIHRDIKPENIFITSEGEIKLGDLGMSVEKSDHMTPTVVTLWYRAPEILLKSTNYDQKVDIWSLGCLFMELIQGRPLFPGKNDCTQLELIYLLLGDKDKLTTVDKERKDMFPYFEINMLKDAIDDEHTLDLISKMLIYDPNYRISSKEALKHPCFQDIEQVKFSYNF

As for `COc1ccccc1C1CC(c2ccc(C)cc2)=NN1C(=O)c1ccccc1` (centres undefined), the growth inhibition is 45% in assay [1] and 98% (active) in assay [4]. The inhibition is 37% in assay [2] and -5% in assay [3]. The outcome in assay [5], in assay [6], in assay [7] and in assay [8] was inactive.
As for `FC(F)(F)c1cccc(Nc2nc3ccccc3nc2Nc2cccc(C(F)(F)F)c2)c1`, the results for the growth inhibition in assay [1] and in assay [4] were 100% (active) and 101% (active), respectively. The inhibition was 45% in assay [2] and 2% in assay [3]. Further, the result in assay [5], in assay [6], in assay [7] and in assay [8] was inactive.
Take `COc1ccc(CCNCCCCCCNCCc2ccccc2Cl)cc1OC`: the growth inhibition in assay [1] was 3%; in assay [4] it was 96% (active). Besides, the values for the inhibition in assay [2] and in assay [3] were 13% and -1%, respectively. Further, the result in assay [5], in assay [6], in assay [7] and in assay [8] was inactive.
For `CO/C(=C\C=C\c1cc2cc(Cl)c(Cl)cc2[nH]1)C(=O)NC1CCN(CCOc2ccccc2)CC1`, the growth inhibition in assay [1] was 94% (active); in assay [4], 101% (active). In addition, the inhibition was 35% in assay [2] and -3% in assay [3]. For the same compound, the outcome in assay [5], in assay [6], in assay [7] and in assay [8] was inactive.
Turning to `N#Cc1ccc(-c2ccc(C(=O)NCCCCN3CCC(c4ccncc4)CC3)cc2)cc1`, the growth inhibition is 16% in assay [1] and 94% (active) in assay [4]. Besides, the inhibition was 34% in assay [2] and -3% in assay [3]. In addition, the result in assay [5], in assay [6], in assay [7] and in assay [8] was inactive.
Regarding `C=C[C@H]1CN(CCCCCCC)CC[C@H]1CCNc1ccnc2ccc(OC)cc12`, the growth inhibition in assay [1] is 81% (active); in assay [4] it was 95% (active). Further, the results for the inhibition in assay [2] and in assay [3] were 99% (active) and 7%, respectively. Moreover, the result in assay [5], in assay [6], in assay [7] and in assay [8] was inactive.
In the case of `CN1CCCCC1CCc1cc(C(=O)Nc2ccc(-c3ccc(O)cc3)cc2)ccc1O` (centres undefined), the growth inhibition is 11% in assay [1] and 91% (active) in assay [4]. In addition, the inhibition was 6% in assay [2] and 3% in assay [3]. The result in assay [5], in assay [6], in assay [7] and in assay [8] was inactive.
For `COc1ccc(NCCCNc2ccnc3ccccc23)cc1`, the figures for the growth inhibition in assay [1] and in assay [4] were 17% and 88% (active), respectively. The inhibition was 34% in assay [2] and 2% in assay [3]. For the same compound, the result in assay [5], in assay [6], in assay [7] and in assay [8] was inactive.
`O=C(/C=C/c1ccc(Cl)cc1)NCCCCCN1CCCC(C(=O)Nc2ccc(Cl)cc2)C1` (centres undefined): the growth inhibition in assay [1] is 6%; in assay [4], 94% (active). Also, the figures for the inhibition in assay [2] and in assay [3] were 24% and 8%, respectively. The result in assay [5], in assay [6], in assay [7] and in assay [8] was inactive.
As for `CC(C)c1ccc(NC(=O)N2CCc3ccc(OCCN(C(C)C)C(C)C)cc32)c(Br)c1`, the growth inhibition is 5% in assay [1] and 86% (active) in assay [4]. Further, the inhibition in assay [2] was 6%; in assay [3], 2%. Further, the outcome in assay [5], in assay [6], in assay [7] and in assay [8] was inactive.
Take `Cc1ccc(Nc2ccnc(Nc3ccc(F)c(Cl)c3)n2)cc1O`: the growth inhibition in assay [1] was 52% (active); in assay [4] it was 101% (active). The inhibition in assay [2] was 9%; in assay [3] it was -4%. The result in assay [5], in assay [6], in assay [7] and in assay [8] was inactive.
Take `O=[N+]([O-])c1cccc(-c2ccc(C=NNc3cc(N4CCCC4)nc(N4CCCC4)n3)o2)c1`: the growth inhibition in assay [1] was 67% (active); in assay [4] it was 100% (active). For the same compound, the inhibition in assay [2] is -6%; in assay [3] it was 0%. Moreover, the outcome in assay [5], in assay [6], in assay [7] and in assay [8] was inactive.
Consider `O=C(Nc1ccc(Cl)c(Cl)c1)Nc1ccc2c(c1)CCNCC2`, for which the growth inhibition is 37% in assay [1] and 86% (active) in assay [4]. For the same compound, the figures for the inhibition in assay [2] and in assay [3] were 13% and -1%, respectively. Also, the outcome in assay [5], in assay [6], in assay [7] and in assay [8] was inactive.
Turning to `O=C(Nc1ccc(Cl)c(C(F)(F)F)c1)c1ccc(Cl)c([N+](=O)[O-])c1`, the growth inhibition in assay [1] was 18%; in assay [4], 87% (active). The results for the inhibition in assay [2] and in assay [3] were 20% and -2%, respectively. The result in assay [5], in assay [6], in assay [7] and in assay [8] was inactive.
With `COc1ccc2nccc([C@@H](O)CN3CCC(NCc4cc5cccc(OC)c5o4)CC3)c2c1`, the growth inhibition in assay [1] was 81% (active); in assay [4], 99% (active). For the same compound, the figures for the inhibition in assay [2] and in assay [3] were 10% and -8%, respectively. For the same compound, the outcome in assay [5], in assay [6], in assay [7] and in assay [8] was inactive.
In the case of `O=C(/C=C/c1ccc(Cl)c(Cl)c1)NCCCCCN1CCCN(C(=S)Nc2ccc(Cl)c(Cl)c2)CC1`, the growth inhibition in assay [1] was -3%; in assay [4], 96% (active). For the same compound, the values for the inhibition in assay [2] and in assay [3] were 16% and -3%, respectively. The result in assay [5], in assay [6], in assay [7] and in assay [8] was inactive.
For the compound `CCCOc1cc(OCCC)cc(-c2cc(=O)c3ccccc3[nH]2)c1`, the results for the growth inhibition in assay [1] and in assay [4] were 96% (active) and 99% (active), respectively. The inhibition in assay [2] is 33%; in assay [3], -2%. For the same compound, the outcome in assay [5], in assay [6], in assay [7] and in assay [8] was inactive.
`c1ccc(CCNc2ccnc(Nc3ccc4cn[nH]c4c3)n2)cc1`: the growth inhibition in assay [1] was 100% (active); in assay [4], 101% (active). Also, the inhibition in assay [2] is 54% (active); in assay [3] it was -3%. In addition, the outcome in assay [5], in assay [6], in assay [7] and in assay [8] was inactive.
In the case of `CN1CC[C@@H](Oc2cc(NC(=O)Nc3ccc(Cl)c(C(F)(F)F)c3)ccc2Cl)C1`, the growth inhibition is 68% (active) in assay [1] and 100% (active) in assay [4]. The inhibition in assay [2] is 17%; in assay [3], 0%. The outcome in assay [5], in assay [6], in assay [7] and in assay [8] was inactive.
Regarding `O=C(CCNc1ccnc(NCCc2ccccc2)n1)Nc1ccccc1`, the growth inhibition in assay [1] was 19%; in assay [4], 89% (active). Moreover, the inhibition in assay [2] is 7%; in assay [3], 2%. In addition, the result in assay [5], in assay [6], in assay [7] and in assay [8] was inactive.
With `Cc1cc2ccc(-c3cccc(CN)c3)cc2nc1N`, the growth inhibition is 1% in assay [1] and 100% (active) in assay [4]. The results for the inhibition in assay [2] and in assay [3] were -4% and -6%, respectively. Moreover, the outcome in assay [5], in assay [6], in assay [7] and in assay [8] was inactive.
As to `COc1cccc(C(=O)Nc2nonc2-c2ccc(OC)c(OC)c2)c1`, the growth inhibition was 50% (active) in assay [1] and 97% (active) in assay [4]. Further, the inhibition in assay [2] was 7%; in assay [3], -8%. Moreover, the result in assay [5], in assay [6], in assay [7] and in assay [8] was inactive.
Turning to `Oc1ccc(-c2nc3c(N4CCN(Cc5ccccc5)CC4)cccc3n2C2CCNCC2)cc1`, the results for the growth inhibition in assay [1] and in assay [4] were 7% and 85% (active), respectively. For the same compound, the results for the inhibition in assay [2] and in assay [3] were -1% and 0%, respectively. Further, the outcome in assay [5], in assay [6], in assay [7] and in assay [8] was inactive.
